Results from PubChem BioAssay AID641 (Vanderbilt High Throughput Screening Facility, 2007).
Among all 58,000 compounds or so, about 3,400 (5.9%) were called active.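 Rule for the calls: active = luminescence count or its row- and column-corrected plate score outside the 99.7% band of the plate's sample wells, on either side; inactive = the rest.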 Only a selection was taken, and actives are over-represented in it overall.

Biological target: D(1A) dopamine receptor (Homo sapiens) (UniProt P21728)
Experiment: D1 CRE-luciferase signal change, two-sided – cell-based, HEK293 D1, dopamine EC30, D1 allosteric modulator project, primary screen (AID 641)
Conditions: dopamine EC30 potentiation, at 10 µM, actives deviate in either direction

Sequence of D(1A) dopamine receptor (Homo sapiens) (P21728 whole entry, looked up): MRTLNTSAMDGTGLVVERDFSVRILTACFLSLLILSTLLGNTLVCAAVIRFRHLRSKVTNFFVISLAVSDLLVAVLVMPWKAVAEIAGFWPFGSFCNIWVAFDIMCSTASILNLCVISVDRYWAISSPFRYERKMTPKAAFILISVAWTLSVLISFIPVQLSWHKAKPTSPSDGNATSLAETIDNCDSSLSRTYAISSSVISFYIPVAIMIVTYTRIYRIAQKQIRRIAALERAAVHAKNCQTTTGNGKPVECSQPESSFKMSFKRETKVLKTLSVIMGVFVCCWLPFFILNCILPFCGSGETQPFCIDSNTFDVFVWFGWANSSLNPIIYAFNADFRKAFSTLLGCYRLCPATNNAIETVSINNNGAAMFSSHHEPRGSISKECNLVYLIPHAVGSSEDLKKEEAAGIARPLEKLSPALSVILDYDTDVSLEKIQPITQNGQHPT

Row | SMILES | B-score
1 | CCOc1cc(-c2nc3cc(C)ccn3c2NCC2CCCO2)ccc1O (centres undefined) | -0.604 (inactive)
2 | CCSc1ncnc2c(C#N)c3n(c12)CCCCC3 | 13.8 (active)
3 | COc1cccc(C2/C(=C(/O)c3ccc(F)cc3)C(=O)C(=O)N2CCN(C)C)c1 (centres undefined) | -0.0254 (inactive)
4 | CC1(C)CC(=O)C(C=NCc2cccnc2)=C(O)C1 | 1.34 (inactive)
5 | NC(=O)C1CC=CCC1C(=O)OCC(Cl)=C(Cl)Cl (centres undefined) | -0.419 (inactive)
6 | CCOC(=O)N1CCC(NC(=O)COc2cc(=O)n(C)c3ccccc23)CC1 | 0.112 (inactive)
7 | COc1ccc(OC)c2sc(NC(=O)C3COc4ccccc4O3)nc12 (centres undefined) | 1.13 (inactive)
8 | Cn1c(C(=O)NCCCN2CCCCC2)cc2sccc21 | -0.452 (inactive)
9 | C=CCNC(=O)CCCOc1cccc(C)c1 | 0.267 (inactive)
10 | CSC1=NCCN1C(=O)c1ccc(S(=O)(=O)N2CCOCC2)cc1 | -0.521 (inactive)
11 | CCn1nc(C(=O)OCC(=O)N2c3ccccc3CC2C)c2ccccc2c1=O (centres undefined) | 4.38 (active)
12 | Cc1ccc(C)c(S(=O)(=O)n2cnc3ccccc32)c1 | 0.135 (inactive)
13 | CCN(CC)S(=O)(=O)c1cccc(C(=O)Nc2cc(C)nn2-c2nc(C)cc(C)n2)c1 | 0.0356 (inactive)
14 | COc1ccc(C2N=C(N)N=C(N)N2c2ccccc2)cc1OC (centres undefined) | -3.55 (active)
15 | CCCCCC(=O)Nc1ccc2oc(-c3ccncc3)nc2c1 | -0.0351 (inactive)
16 | O=C(CCn1c(=O)[nH]c2ccccc2c1=O)NCCCN1CCN(c2cccc(Cl)c2)CC1 | -1.82 (inactive)
17 | N#CCSc1nc2ccccc2c(=O)n1-c1ccccc1 | 7.87 (active)
18 | CN(C)/C=C1/C(=O)Nc2ccccc21 | 0.196 (inactive)
19 | COc1ccc(NC(=O)Nc2cccc3cccnc23)cc1 | -0.391 (inactive)
20 | Cc1ccc(SCc2cc(=O)[nH]c(N3CCCCC3)n2)cc1 | 1.14 (inactive)
21 | Cc1nc2sc(C(c3ccco3)N3CCC4(CC3)OCCO4)c(O)n2n1 (centres undefined) | -0.00625 (inactive)
22 | CCOC(=O)N1CCN(CC(=O)c2ccc3c(c2)CCN3)CC1 | -0.515 (inactive)
23 | Cc1ccc(S(=O)(=O)NC(C)C(=O)Nc2ccccc2C(=O)N2CCCC2)cc1 (centres undefined) | -1.42 (inactive)
24 | O=C(c1ccco1)N1CCN(C(=O)C2CC(c3ccc(F)cc3)=NO2)CC1 (centres undefined) | -0.404 (inactive)
25 | CCN(Cc1nc2ccccc2c(=O)[nH]1)Cc1cc(=O)oc2cc(C)c(C)cc12 | -2.91 (active)
26 | O=C(NCCN1CCOCC1)c1ccc2c(c1)ncn2C1CCCC1 | -0.956 (inactive)

Row | SMILES | B-score
27 | Cc1cc(=O)cc(C)[nH]1 | -0.271 (inactive)
28 | CC(=O)Nc1ccc(S(=O)(=O)N2CCSCC2)cc1 | -0.0119 (inactive)
29 | CCCOC(=O)Nc1sc2c(c1C(=O)OCC)CCC2 | -0.0171 (inactive)
30 | Cc1cccc(N2CCN(C(c3ccccc3)c3nnnn3CC3CCCO3)CC2)c1C (centres undefined) | -1.87 (inactive)
31 | O=C(COC(=O)c1ccc2c(c1)OCCO2)NCc1ccccc1 | 0.524 (inactive)
32 | FC(F)(F)c1nnc2sc(-c3ccco3)nn12 | 0.0156 (inactive)
33 | CC1CCN(c2oc(-c3ccccc3F)nc2C#N)CC1 | 8.13 (active)
34 | OC(COc1cccc2ccccc12)CN1CCN(c2ccccn2)CC1 (centres undefined) | -4.42 (active)
35 | Cc1ccc2nc3n(c(=O)c2c1)CCC3 | -0.684 (inactive)
36 | Cc1ccnc(N2CCCC(C(=O)Nc3cc(F)ccc3C)C2)n1 (centres undefined) | -0.197 (inactive)
37 | CCCCCn1c(SCCC(C)C)nc2c1c(=O)[nH]c(=O)n2C | 0.151 (inactive)
38 | Cc1ccc(N(CC(O)CN2CCCC2)S(=O)(=O)c2ccccc2)cc1 (centres undefined) | 0.09 (inactive)
39 | O=C1c2oc3ccc(Br)cc3c(=O)c2C(c2cccc(F)c2)N1CCO (centres undefined) | -0.882 (inactive)
40 | CCOc1cccc(NC(=O)CC#N)c1 | -0.00988 (inactive)
41 | CSCCC1NC2(C(=O)Nc3ccc(Cl)cc32)[C@@H]2C(=O)N(C3CCCC3)C(=O)[C@H]12 (some centres undefined) | 0.395 (inactive)
42 | CCn1nnc(NC(=O)c2c(OC)cccc2OC)n1 | -0.273 (inactive)
43 | O=C(c1cccs1)N1CCN(Cc2ccc3c(c2)OCO3)CC1 | -0.554 (inactive)
44 | O=C(Nc1ccc2c(c1)OCCO2)c1ccncc1 | -1.34 (inactive)
45 | CCn1ncc(C2=NOC(C(=O)Nc3ccccc3C(=O)OC)C2)c1C (centres undefined) | 13.2 (active)
46 | Cc1ccc2c(c1)NCC(C(=O)NC1CCC(C)CC1)O2 (centres undefined) | 0.396 (inactive)
47 | C#CCN1C(=O)C(O)(CC(=O)c2cc(OC)ccc2OC)c2ccccc21 (centres undefined) | 0.733 (inactive)
48 | COc1ccc(C(=O)n2nc(-c3ccc(C)cc3)nc2N)cc1OC | 0.0973 (inactive)
49 | O=S(=O)(c1cccs1)N1CCc2ccccc2C1 | 7.95 (active)
50 | CN1C(=O)c2ccc(NC(=O)c3c(F)c(F)c(F)c(F)c3F)cc2C1=O | 0.371 (inactive)
51 | CCC1(C)Cc2c(sc3nc4n(c(=O)c23)CCCS4)CO1 (centres undefined) | 2.42 (active)
52 | O=C(COc1ccccc1Cl)Nn1cnnc1 | -0.264 (inactive)

Row | SMILES | B-score
53 | c1csc(-c2nc(-c3ccncc3)no2)c1 | 2.02 (inactive)
54 | COc1cccc(N2CC(C(=O)Nc3c(C)cccc3C)CC2=O)c1 (centres undefined) | 0.869 (inactive)
55 | Cc1cc(NC(=O)CN2CCCCC2C)nc2c1c(=O)oc1ccccc12 (centres undefined) | -0.0379 (inactive)
56 | Cc1noc(C)c1S(=O)(=O)N1CCCC(C(=O)Nc2nccs2)C1 (centres undefined) | -0.254 (inactive)
57 | Cc1nn2c3ccccc3nc2n(C)c1=O | 0.34 (inactive)
58 | CC1=C(C(N)=O)C(c2ccc3c(c2)OCO3)n2nc(-c3cccc(C)c3)nc2N1 (centres undefined) | 0.00602 (inactive)
59 | CC1=CC(C)(C)N(C(=O)CSc2nccn2C)c2cc(C)ccc21 | -0.925 (inactive)
60 | Cc1cc(N2CCN(Cc3ccc4c(c3)OCO4)CC2)n2ncnc2n1 | 0.443 (inactive)
61 | CC(=O)CCS(=O)(=O)c1ccc(C)c(C)c1 | 1.88 (inactive)
62 | CN1C(C)(C)CC(NC(=O)CCC(=O)NC2CC(C)(C)N(C)C(C)(C)C2)CC1(C)C | 0.00629 (inactive)
63 | Cc1ccc(S(=O)(=O)N2CC(=O)Nc3ccccc32)cc1C | 0.0538 (inactive)
64 | CCOC(=O)c1cnc(-n2nc(C)cc2C)nc1Nc1cccc(C(C)=O)c1 | 0.96 (inactive)
65 | CC/C(=N\O)C(C)(C)/[N+]([O-])=C/c1ccc(Br)cc1 | 0.458 (inactive)
66 | COc1cccc(-n2cc3c(c2-c2ccccc2)c(=O)n(C)c(=O)n3C)c1 | 0.281 (inactive)
67 | CCOc1ccccc1C1CC(c2ccccc2)Nc2nc(N)nn21 (centres undefined) | 5.88 (active)
68 | CCOc1cccc(-n2nnnc2-c2ccc(OC)cc2)c1 | 4.33 (active)
69 | COc1ccc(OC)c(C(=O)c2coc3ccc(OC)cc23)c1 | 0.803 (inactive)
70 | COc1ccc(S(=O)(=O)Nc2ccc(S(=O)(=O)N3CCCCC3)cc2)cc1OC | 5.58 (active)
71 | CCCCNc1nc2ccccc2nc1NS(=O)(=O)c1cccs1 | 19.3 (active)
72 | CS(=O)(=O)N(C(=O)NC(=O)NC1CCS(=O)(=O)C1)C1CCCCC1 (centres undefined) | -3.24 (active)
73 | O=C(Nc1nnc(-c2ccc(Cl)cc2)o1)c1ccccc1Br | -0.685 (inactive)
74 | CCN(CC)C(=O)CSc1nnc(-c2cccc(OC)c2)o1 | -0.393 (inactive)
75 | Fc1ccc(-c2nnc3sc(-c4ccc5c(c4)OCO5)nn23)cc1 | 0.575 (inactive)
76 | CN(Cc1ccccc1)c1nc2c(c(=O)[nH]c(=O)n2C)n1CCSc1nc2ccccc2[nH]1 | 1.93 (inactive)
77 | Cc1cc(Nc2ccc(Br)cc2F)n2ncnc2n1 | -0.165 (inactive)
78 | Cc1ccc(C)c2[nH]c(=O)c(CCNC(=O)CC(C)C)cc12 | -0.219 (inactive)

Row | SMILES | B-score
79 | Cc1ccc(C(=O)NCCNS(=O)(=O)c2ccccc2)cc1 | -0.839 (inactive)
80 | CCOc1ccc(N2C(=O)CC(N(O)c3ccccc3)C2=O)cc1 (centres undefined) | 0.305 (inactive)
81 | Cc1cccc(OCc2nnc(SCC(=O)N3CCN(C(=O)c4ccco4)CC3)n2C)c1C | -0.00929 (inactive)
82 | N#CCCN1CCN(S(=O)(=O)c2ccc(S(=O)(=O)NC3CC3)cc2)CC1 | -0.0246 (inactive)
83 | CC1CCC(NC(=O)c2ccc(N3CCCC3=O)cc2)CC1 (centres undefined) | -0.328 (inactive)
84 | Cc1ccc2c(c1)N(CC(=O)N1CCCc3ccccc31)C(=O)C(C)O2 (centres undefined) | 1.2 (inactive)
85 | Cc1noc(NS(=O)(=O)c2ccc(NC(=O)C34CCC(CC3)C4)cc2)c1C | -0.488 (inactive)
86 | Cc1ccc(-c2nnc(SC(C)C#N)n2N)cc1 (centres undefined) | -0.328 (inactive)
87 | Cc1ccccc1CSCC(=O)NC(=O)NC(C)(C)C | 0.485 (inactive)
88 | CCN(CC)CCN1C(=O)C(=O)/C(=C(/O)c2ccc(OC)c(OC)c2)C1c1ccccn1 (centres undefined) | -0.322 (inactive)
89 | Cc1nc2sc(C(c3ccco3)N3CCOCC3)c(O)n2n1 (centres undefined) | 0.108 (inactive)
90 | CN1C(=O)CC(N2CCN(c3ccccn3)CC2)C1=O (centres undefined) | -0.0528 (inactive)
91 | O=S(=O)(c1cccs1)N1CCN(Cc2ccccc2)CC1 | 0.549 (inactive)
92 | COc1ccc(-n2nc3c(c2NC(=O)Cc2cccc(C)c2)CS(=O)C3)cc1 (centres undefined) | 0.123 (inactive)
93 | Cc1ccc(-c2nn(-c3ccccc3)cc2CN(Cc2ccccc2)C(=O)CCC(=O)O)o1 | 13.6 (active)
94 | Cc1cccc(Cn2c(SCCO)nc3c2c(=O)n(C)c(=O)n3C)c1 | 0.248 (inactive)
95 | CCCSc1nc2c(c(=O)[nH]c(=O)n2C)n1CCc1ccccc1 | 18 (active)
96 | CCC(Sc1nncn1C)C(=O)Nc1nnc(-c2ccc(Cl)cc2)s1 (centres undefined) | 0.176 (inactive)
97 | Cc1ccc2c(c1)N(CCCC(=O)NCc1cccnc1)C(=O)CO2 | -0.742 (inactive)
98 | CCOC(=O)/C=c1\s/c(=C\c2ccccc2OC)c(=O)n1CC(=O)N1CCOCC1 | 4.29 (active)
99 | O=C(c1ccco1)N1CCN=C1SCc1cccc(Cl)c1 | 6.32 (active)
100 | O=c1cc(CSc2ccccn2)nc(N2CCN(c3ccccc3)CC2)[nH]1 | 0.00444 (inactive)
101 | CCOC(=O)C1Cn2c(nc3c(c2=O)C(C)(CC)Cc2ccccc2-3)S1 (centres undefined) | -0.309 (inactive)
102 | Cn1c(=O)n(C)c2cc(C(=O)Nc3ccc4c(c3)OCO4)ccc21 | -2.3 (inactive)
103 | CCCOC(=O)c1[nH]c2c(c1C)C(=O)CC(c1cc(OC)c(OC)c(OC)c1)C2 (centres undefined) | -3.89 (active)
104 | CN1CCN(CC(O)COCc2ccc3c(c2)OCO3)CC1 (centres undefined) | 3.63 (active)
